Consider 17 molecules from publication PMC5540273 (PLoS ONE, 2017).

A word on the Kd: it is the concentration at which binding is half-saturated. A higher Kd goes with a looser complex.

The structures appear in SMILES notation. Some results are limits rather than exact numbers.

The test system of assay [1] is TXK.
The subject of assay [2] is ZAK.
In assay [3] the test system is AAK1. Particulars: concentration: 1 μM, replicates: in singlicate; n = 1.
Assay [4] concerns ABL1-nonphosphorylated. The note with it: concentration: 1 μM, replicates: in singlicate; n = 1.
Assay [5] concerns ABL1-phosphorylated. The note with it: concentration: 1 μM, replicates: in singlicate; n = 1.
The test system of assay [6] is ABL2. The note with it: concentration: 1 μM, replicates: in singlicate; n = 1.
In assay [7] the test system is ACVR1B. The note with it: concentration: 1 μM, replicates: in singlicate; n = 1.
Assay [8] deals with WNK4.
For assay [9], the system named is TTK.
For assay [10], the system named is T1, p38-alpha.
T1 construct: gene MAPK14

For assay [11], the system named is T2, VEGFR2.
T2 construct: gene KDR

The test system of assay [12] is VRK2.
Assay [13] concerns T3, TRKC.
T3 construct: gene NTRK3

For assay [14], the system named is T4, YSK4.
T4 construct: gene MAP3K19

In assay [15] the test system is T5, VPS34.
T5 construct: gene PIK3C3
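Throughout, for %Inh: KINOMEscan kinase panel screen.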
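Throughout, for Kd: kd values determined as follow-up on hits from a single-replicate KINOMEscan panel screen.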

Take `COc1cccc(CNC(=O)NC2CCN(c3ccnc(Nc4ccc(F)cc4)n3)C2)c1` (stereo not drawn) [GSK1379723]: the Kd in assay [1] and in assay [2] was above 10 µM throughout. The “%Inh” value in [3] is 6%; in [4] it was 0%; in [5], 1%; in assay [6], 8%; in assay [7], 0%.
`CNc1cc(-c2ccc3c(N)n[nH]c3c2)nc(N)n1` [GSK2224810]: the Kd in assay [8] is above 10 µM. The “%Inh” value is 64% in assay [3]; 0% in assay [4]; 0% in [5]; 0% in assay [6]; 21% in assay [7].
In turn, `O=C1NC(=O)C(c2ccc(Cl)cc2)=C1Nc1ccc(O)cc1` [SB-340867] returned a Kd in assay [9] of 5.5 µM. In addition, the “%Inh” value in [3] is reported as 3%; in assay [4], 28%; in [5] it was 0%; in assay [6] it was 0%; in assay [7], 0%.
In turn, `COc1nccc(-c2c(-c3ccc(F)cc3)ncn2CCCN2CCOCC2)n1` [SB-282852] had a Kd in assay [10] of 160 nM. The “%Inh” value in assay [3] stood at 0%; in [4] it was 55%; in assay [5], 41%; in [6], 49%; in assay [7], 0%.
`Cn1cnc2c(N)ncnc21` [SKF-97623]: the Kd in assay [11] and in assay [12] was above 10 µM each time. Moreover, the “%Inh” value in [3] was found to be 0%; in assay [4], 21%; in assay [5], 0%; in [6], 2%; in [7] it was 0%.
In the case of `COC(=O)c1cccc(NC(=O)NC2CCN(c3ccnc(Nc4ccc(OC)cc4)n3)C2)c1` (stereo not drawn) [GSK1379746], the Kd in assay [13] was 1000 nM. Besides, the “%Inh” value was 18% in assay [3]; 0% in [4]; 0% in [5]; 13% in [6]; 0% in [7].
The molecule `O=C(Nc1n[nH]c2cc(-c3ccsc3)ccc12)C1CC1` [SB-732932] showed a Kd in [14] of 120 nM. In addition, the “%Inh” value in [3] is given as 56%; in assay [4], 47%; in assay [5], 11%; in assay [6] it was 18%; in assay [7], 21%.
As to `Nc1nccc(-c2c(-c3ccc(F)cc3)ncn2C2CCN(Cc3ccccc3)CC2)n1` [SB-219980], binding in [10] was put at a Kd of 46 nM. Further, the “%Inh” value in assay [3], in [4], in assay [5], in assay [6] and in assay [7] was 0% in each case.
As for `Cc1cccc2c(-c3ccncn3)c(-c3ccc(F)cc3)nn12` [GW515532], binding in assay [10] was put at a Kd of 1300 nM. Besides, the “%Inh” value in assay [3] amounted to 0%; in assay [4] it was 0%; in assay [5], 0%; in assay [6] it was 2%; in assay [7], 2%.
Regarding `O=C1NC(=O)C(c2ccc(Cl)cc2)=C1Nc1cccc(Cl)c1` [SB-317651], the Kd in assay [15] was 300 nM; in assay [12] it was above 10 µM. Besides, the “%Inh” value was 0% in assay [3]; 47% in assay [4]; 0% in assay [5]; 0% in assay [6]; 0% in assay [7].
On to `O=c1cc(N2CCOCC2)nc2n(Cc3ccccc3F)ccn12` [GSK2297428], for which the affinity in assay [15], expressed as Kd, was 68 nM. Moreover, the “%Inh” value was 5% in assay [3]; 0% in assay [4]; 0% in [5]; 8% in [6]; 0% in assay [7].
In assay [15], `Cc1ccccc1Cn1ccn2c(=O)cc(N3CCOCC3)nc12` [GSK2269905] yielded a Kd of 180 nM. Moreover, the “%Inh” value came to 24% in assay [3]; 0% in [4]; 0% in assay [5]; 11% in assay [6]; 0% in assay [7].
Molecule `O=c1cc(N2CCOCC2)nc2n(Cc3cccc(Cl)c3Cl)c3ccccc3n12` [GSK2299009] registered a Kd in assay [15] of 470 nM. For the same molecule, the “%Inh” value in assay [3] is reported as 31%; in assay [4], 0%; in assay [5], 0%; in assay [6], 16%; in assay [7], 0%.
With `Cc1ccccc1-c1cc(-c2c[nH]nc2-c2ccccn2)ccn1` [GW680061], in assay [10], binding was put at a Kd of 130 nM. The “%Inh” value came to 0% in assay [3]; 0% in assay [4]; 0% in assay [5]; 17% in assay [6]; 0% in assay [7].
Molecule `COC(=O)C(Cc1ccccc1)NC(=O)NC1CCN(c2ccnc(Nc3ccc(F)cc3)n2)C1` (stereo not drawn) [GSK1379714] had a Kd in [14] of 1400 nM. Further, the “%Inh” value in assay [3], in assay [4], in assay [5], in [6] and in assay [7] was 0% in each case.
In the case of `Nc1cccc(-c2ccc3c(N)n[nH]c3c2)n1` [GSK2192730], binding in assay [14] was characterised by a dissociation constant (Kd) of 130 nM. Besides, the “%Inh” value in assay [3] is 56%; in [4], 10%; in assay [5], 0%; in [6] it was 0%; in assay [7], 0%.
In [14], `Cc1ccc(NC(=O)Nc2ccccc2)cc1-c1ccc(C(=O)Nc2ccncc2)cc1` [GSK1398471] gave a Kd of 71 nM. For the same molecule, the “%Inh” value was 8% in assay [3]; 0% in assay [4]; 0% in [5]; 16% in [6]; 0% in assay [7].
